From PubChem BioAssay (NCATS)
Records with an inconclusive call do not appear. A call without a number means that no potency is given here. The source made the active and inactive calls. Unless noted, the call rests on the fitted dose curve; in most records, active means well fitted curve in the direction sought with a large enough effect; inconclusive means small, poorly fitted or top-dose-only effect, or another doubt; inactive means no such curve, though single readings can be large; an effect the other way counts as inactive or inconclusive.

Assays:
[1] = molecular target: Ubiquitin carboxyl-terminal hydrolase 2 (Homo sapiens) (UniProt O75604); assay: qHTS Validation Assay for Inhibitors of Ubiquitin-specific Protease USP2a Using CHOP2 as the Reporter (AID 463106)
Method in brief: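 Fluorescence read-out at Ex 485nm/Em 531nm after 60min RT, following addition of 25nM Ub-CHOP2 plus 25nM reporter substrate to USP2 core (10nM) pretreated 30min with compound. Data normalized to NEM full inhibition; concentration-response curves fitted.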

[2] = molecular target: DNA polymerase III PolC-type (Bacillus subtilis (strain 168)) (UniProt P13267); assay: qHTS Validation Assay for the Inhibitors of DNA Replication in Gram-Positive Bacteria (AID 485295);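 further: reconstituted holoenzyme with PolC plus beta clamp SSB and primase; PicoGreen fluorescence of double-stranded DNA made on primed circular M13 template; series mostly up to about 57 µM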
Method in brief: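 Primed replication of single-stranded M13Gori by a four-protein B. subtilis holoenzyme is measured at room temperature. Double-stranded product is quantified by PicoGreen fluorescence after an EDTA stop; inhibition is scaled between DMSO and EDTA controls.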

[3] = molecular target: Tumor susceptibility gene 101 protein (Homo sapiens) (UniProt Q99816); assay: qHTS Validation Assay for Iinhibitors of HIV-1 Budding by Blocking the Interaction of PTAP/TSG101 (AID 485342; calls by dose curve)
Method in brief: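 Fluorescence anisotropy measured PTAP-Tsg101 interaction. Final concentrations were 10 uM protein domain and 50 nM labeled peptide, equilibrated 20 min at room temperature.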

[4] = qHTS Validation Assay to Find Inhibitors of Chronic Active B-Cell Receptor Signaling (AID 485345; active means well fitted curve in the direction sought with a large enough effect in the main read-out, with a control signal flat, not every such curve was filed as active)
Method in brief: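 TMD8 ABC-DLBCL cells stably carrying doxycycline-inducible IkappaBalpha–green luciferase fusion plus unfused red luciferase; compounds 46 uM to 3 nM, 4 h at 37C with doxycycline. Corrected green/red luminescence ratio normalized to 10 uM MG-132 and basal cell wells; curves fitted.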

[5] = molecular target: Beta-2 adrenergic receptor (Homo sapiens) (UniProt P07550); assay: qHTS validation assay of beta-arrestin-biased ligands of beta2-adrenergic receptor (AID 485366)
Method in brief: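 qHTS, Tango cells, 1500 cells/well, DMEM + 1% FBS. Cpd 18 hr at 37 degrees C. Luciferin/ATP/CoA detection mix, 15 min RT, luminescence read. %Activity from corrected signal; CRC fit, curve class.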

[6] = molecular target: ATP-dependent 6-phosphofructokinase (Trypanosoma brucei brucei) (UniProt O15648); assay: qHTS Validation Assay to Find Inhibitors of T. brucei phosphofructokinase (AID 485368); further: potency means the concentration at half of the fitted maximal effect
Method in brief: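 Luminescent ADP detection measures PFK turnover of fructose-6-phosphate (0.5 mM) with ATP (0.1 mM) at pH 8.0. Reaction runs 45 min at room temperature with 1.25 nM enzyme; inhibitors tested as titrations up to 57 uM.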

[7] = molecular target: Thioredoxin reductase 1, cytoplasmic (Rattus norvegicus) (UniProt O89049); assay: qHTS Assay for Substrates of Mammalian Selenoprotein Thioredoxin Reductase 1 (TrxR1) (AID 488772);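 further: series mostly up to about 57 µM; a drop in NADPH fluorescence below the no-compound background marks a TrxR1 substrate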
Method in brief: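 In this dual-purpose format, potential substrates are identified from the first fluorescence read after selenite addition, not from the 8-minute delta. Rat enzyme is preincubated with NADPH and then with compound at ~22 deg C.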

[8] = Quantitative high throughput screen for delayed death inhibitors of the malarial parasite plastid, 96 hour incubation (AID 488745); further: series mostly up to about 29 µM; nearly all actives have a fitted effect of over 70% in size
Method in brief: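 Decreased firefly luciferase luminescence indicates inhibited growth of reporter-integrated P. falciparum after two generations (96 h, 37 C, 5% CO2). Infected erythrocytes at 0.1% parasitemia, 2% hematocrit, in Albumax-supplemented RPMI 1640.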

[9] = Quantitative high throughput screen for delayed death inhibitors of the malarial parasite plastid, 48 hour incubation (AID 488752); further: nearly all actives have a fitted effect of over 65% in size
Method in brief: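 One-generation (48 h) growth assay: a decrease in luciferase signal from an integrated reporter in P. falciparum-infected red cells (0.1% parasitemia, 2% hematocrit) after compound exposure at 37 C indicates parasite inhibition.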

[10] = molecular target: Thioredoxin reductase 1, cytoplasmic (Rattus norvegicus) (UniProt O89049); assay: qHTS Assay for Inhibitors of Mammalian Selenoprotein Thioredoxin Reductase 1 (TrxR1) (AID 488773); settings: Potency: inhibition;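 further: drop in NADPH fluorescence over an 8 min run after selenite addition; series mostly up to about 57 µM; nearly all actives have a fitted effect of over 40% in size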
Method in brief: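 Inhibition is scored from the loss of NADPH fluorescence between first and last reads of an 8-min kinetic run. Selenite (400 uM) was the substrate, added after 15 min compound preincubation at room temperature.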

Ubiquitin carboxyl-terminal hydrolase 2 (Homo sapiens), sequence (O75604 whole entry, looked up): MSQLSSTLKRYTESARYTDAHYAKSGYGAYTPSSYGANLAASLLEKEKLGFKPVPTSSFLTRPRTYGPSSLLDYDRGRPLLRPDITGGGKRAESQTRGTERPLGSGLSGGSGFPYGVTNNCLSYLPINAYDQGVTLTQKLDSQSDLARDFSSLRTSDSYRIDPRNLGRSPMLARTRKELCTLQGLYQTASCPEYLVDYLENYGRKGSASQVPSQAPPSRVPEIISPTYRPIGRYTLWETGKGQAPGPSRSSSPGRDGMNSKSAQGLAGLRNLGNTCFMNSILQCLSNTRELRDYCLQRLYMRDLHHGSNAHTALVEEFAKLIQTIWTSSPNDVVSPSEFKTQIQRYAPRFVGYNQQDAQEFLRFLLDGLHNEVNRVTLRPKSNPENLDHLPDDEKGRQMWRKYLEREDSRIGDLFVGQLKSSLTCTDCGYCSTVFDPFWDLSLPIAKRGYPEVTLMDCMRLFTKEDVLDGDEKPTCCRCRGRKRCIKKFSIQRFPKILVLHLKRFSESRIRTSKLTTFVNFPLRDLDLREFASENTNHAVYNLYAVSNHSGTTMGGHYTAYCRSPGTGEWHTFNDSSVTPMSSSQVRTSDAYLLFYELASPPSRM
Beta-2 adrenergic receptor (Homo sapiens), sequence (P07550 whole entry, looked up): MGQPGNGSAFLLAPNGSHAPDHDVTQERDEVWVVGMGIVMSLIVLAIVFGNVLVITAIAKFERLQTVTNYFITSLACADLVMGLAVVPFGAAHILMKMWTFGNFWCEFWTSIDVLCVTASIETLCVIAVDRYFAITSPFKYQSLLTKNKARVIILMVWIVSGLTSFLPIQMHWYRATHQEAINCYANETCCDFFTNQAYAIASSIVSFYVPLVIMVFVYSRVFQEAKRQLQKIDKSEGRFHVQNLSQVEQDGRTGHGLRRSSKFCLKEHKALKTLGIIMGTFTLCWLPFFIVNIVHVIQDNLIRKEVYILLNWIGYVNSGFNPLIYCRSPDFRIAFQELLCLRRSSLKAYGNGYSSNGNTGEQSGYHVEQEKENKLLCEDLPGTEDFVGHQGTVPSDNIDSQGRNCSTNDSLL
DNA polymerase III PolC-type (Bacillus subtilis (strain 168)), sequence (P13267 whole entry, looked up): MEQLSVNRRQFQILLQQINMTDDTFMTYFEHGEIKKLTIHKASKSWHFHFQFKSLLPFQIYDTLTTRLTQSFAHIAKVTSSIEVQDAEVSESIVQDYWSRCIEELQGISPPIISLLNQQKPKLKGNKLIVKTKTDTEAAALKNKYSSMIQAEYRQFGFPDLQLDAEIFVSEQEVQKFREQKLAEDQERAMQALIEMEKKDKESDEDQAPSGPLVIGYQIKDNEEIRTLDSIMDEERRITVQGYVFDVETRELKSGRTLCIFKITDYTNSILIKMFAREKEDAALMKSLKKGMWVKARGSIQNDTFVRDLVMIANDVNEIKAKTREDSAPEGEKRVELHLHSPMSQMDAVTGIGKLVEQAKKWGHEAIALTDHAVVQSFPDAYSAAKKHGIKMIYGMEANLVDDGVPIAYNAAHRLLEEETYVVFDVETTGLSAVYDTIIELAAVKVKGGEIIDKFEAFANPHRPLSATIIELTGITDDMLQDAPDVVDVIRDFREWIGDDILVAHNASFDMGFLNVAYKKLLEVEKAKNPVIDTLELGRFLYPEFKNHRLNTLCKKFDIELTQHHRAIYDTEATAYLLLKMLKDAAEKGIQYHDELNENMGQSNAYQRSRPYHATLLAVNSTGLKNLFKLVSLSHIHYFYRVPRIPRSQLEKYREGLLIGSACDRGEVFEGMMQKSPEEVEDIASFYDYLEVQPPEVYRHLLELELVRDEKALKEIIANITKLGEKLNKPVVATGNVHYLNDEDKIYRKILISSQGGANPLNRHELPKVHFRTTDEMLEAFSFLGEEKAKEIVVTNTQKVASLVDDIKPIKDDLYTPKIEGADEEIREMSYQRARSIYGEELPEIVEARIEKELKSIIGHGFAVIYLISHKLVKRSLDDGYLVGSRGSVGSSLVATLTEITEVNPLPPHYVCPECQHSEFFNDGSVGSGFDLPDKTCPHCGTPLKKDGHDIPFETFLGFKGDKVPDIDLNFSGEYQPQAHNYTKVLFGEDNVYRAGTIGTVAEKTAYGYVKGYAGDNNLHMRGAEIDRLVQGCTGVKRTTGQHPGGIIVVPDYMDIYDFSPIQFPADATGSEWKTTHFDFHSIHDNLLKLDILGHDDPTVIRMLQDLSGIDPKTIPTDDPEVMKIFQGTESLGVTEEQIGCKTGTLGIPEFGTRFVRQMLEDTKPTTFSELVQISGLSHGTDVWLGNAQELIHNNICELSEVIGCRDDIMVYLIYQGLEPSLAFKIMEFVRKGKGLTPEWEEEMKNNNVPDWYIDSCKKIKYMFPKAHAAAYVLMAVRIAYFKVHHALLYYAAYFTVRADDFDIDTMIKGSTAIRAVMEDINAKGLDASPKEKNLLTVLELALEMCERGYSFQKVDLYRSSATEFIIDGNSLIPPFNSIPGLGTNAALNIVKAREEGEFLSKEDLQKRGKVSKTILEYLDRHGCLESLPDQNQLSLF
Thioredoxin reductase 1, cytoplasmic (Rattus norvegicus), sequence (O89049 whole entry, looked up): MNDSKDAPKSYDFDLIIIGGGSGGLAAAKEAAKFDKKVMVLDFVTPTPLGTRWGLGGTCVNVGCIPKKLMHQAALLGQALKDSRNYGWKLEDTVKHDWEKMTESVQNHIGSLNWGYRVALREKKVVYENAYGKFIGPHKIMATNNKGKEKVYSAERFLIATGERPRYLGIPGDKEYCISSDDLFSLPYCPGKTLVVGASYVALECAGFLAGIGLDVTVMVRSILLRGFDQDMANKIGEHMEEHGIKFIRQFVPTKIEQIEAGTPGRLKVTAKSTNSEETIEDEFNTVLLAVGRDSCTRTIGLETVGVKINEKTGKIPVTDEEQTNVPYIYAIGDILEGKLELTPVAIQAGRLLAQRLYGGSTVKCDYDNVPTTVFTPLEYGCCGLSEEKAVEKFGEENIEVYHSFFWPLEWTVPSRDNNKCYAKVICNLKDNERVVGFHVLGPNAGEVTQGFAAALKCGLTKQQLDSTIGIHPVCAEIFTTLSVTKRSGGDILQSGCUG
Tumor susceptibility gene 101 protein (Homo sapiens), sequence (Q99816 whole entry, looked up, the tested form may be a part): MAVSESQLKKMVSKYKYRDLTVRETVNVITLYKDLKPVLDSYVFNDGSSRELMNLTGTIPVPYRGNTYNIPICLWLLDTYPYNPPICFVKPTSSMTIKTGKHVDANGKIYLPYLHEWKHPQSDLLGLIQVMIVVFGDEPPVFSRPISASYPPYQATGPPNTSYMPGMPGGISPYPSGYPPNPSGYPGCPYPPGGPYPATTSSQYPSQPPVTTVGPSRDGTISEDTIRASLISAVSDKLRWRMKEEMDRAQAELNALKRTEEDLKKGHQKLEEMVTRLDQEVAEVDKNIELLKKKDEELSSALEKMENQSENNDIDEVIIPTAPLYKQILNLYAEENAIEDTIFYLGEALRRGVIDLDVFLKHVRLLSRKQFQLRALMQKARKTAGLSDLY
ATP-dependent 6-phosphofructokinase (Trypanosoma brucei brucei), sequence (O15648 whole entry, looked up): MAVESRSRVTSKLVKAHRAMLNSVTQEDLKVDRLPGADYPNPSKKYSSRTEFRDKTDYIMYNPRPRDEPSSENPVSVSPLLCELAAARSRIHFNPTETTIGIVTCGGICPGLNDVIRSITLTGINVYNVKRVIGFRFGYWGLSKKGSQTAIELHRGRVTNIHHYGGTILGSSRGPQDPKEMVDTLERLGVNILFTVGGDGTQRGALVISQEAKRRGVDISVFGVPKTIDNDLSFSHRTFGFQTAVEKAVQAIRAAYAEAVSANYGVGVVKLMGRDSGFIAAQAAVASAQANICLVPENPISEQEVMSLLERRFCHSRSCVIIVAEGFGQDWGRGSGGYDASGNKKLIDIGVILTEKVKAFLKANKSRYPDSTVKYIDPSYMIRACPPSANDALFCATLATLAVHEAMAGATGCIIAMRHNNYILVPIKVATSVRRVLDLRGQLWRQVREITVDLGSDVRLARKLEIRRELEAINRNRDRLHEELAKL

SMILES | Potency [1] | Potency [2] | outcome [3] | Potency [4] | outcome [5] | Potency [6] | outcome [7] | Potency [8] | Potency [9] | Potency [10]
CC(C)[C@@]1(NC(=O)[C@@H]2C[C@@H]3c4cccc5[nH]cc(c45)C[C@H]3N(C)C2)O[C@@]2(O)[C@@H]3CCCN3C(=O)[C@H](Cc3ccccc3)N2C1=O | inactive | inactive | inactive | inactive | inactive | inactive | inactive |  |  | 
CC12NC(Cc3ccccc31)c1ccccc12 (stereo unspecified) | inactive | inactive | inactive | inactive | inactive |  | inactive | inactive | inactive | inactive
NC(=O)c1cc(N2CC2)c([N+](=O)[O-])cc1[N+](=O)[O-] | inactive | inactive | inactive | inactive | inactive |  | inactive | inactive | inactive | inactive
O=C1C=CC(=O)C=C1 | inactive | inactive | inactive | inactive | inactive |  | inactive | inactive | inactive | inactive
NC(=O)c1ccc(OCC(O)CN2CC=C(c3ccc(F)cc3)CC2)cc1 (stereo unspecified) | inactive | inactive | inactive | inactive | inactive |  | inactive | inactive | inactive | inactive
Cc1o[nH]c(=O)c1CC(N)C(=O)O (stereo unspecified) | inactive | inactive | inactive | inactive | inactive |  | inactive | inactive | inactive | inactive
COc1cc(CC(C)N)c(OC)cc1I (stereo unspecified) | inactive | inactive | inactive | inactive | inactive |  | inactive | inactive | inactive | inactive
NC(=O)CI | inactive | inactive | inactive | inactive | inactive | 19 µM (active) | inactive | inactive | inactive | 
COc1ccc2[nH]c3c(c2c1)CCNC3 | inactive | inactive | inactive | inactive | inactive |  | inactive | inactive | inactive | inactive
OC1CCCCC1N1CCC(c2ccccc2)CC1 (stereo unspecified) | inactive | inactive | inactive | inactive | inactive | inactive | inactive | inactive | inactive | inactive
NNC(N)=O | inactive | inactive | inactive | inactive | inactive | inactive | inactive | inactive | inactive | inactive
CCCN1CCC[C@@H](c2cccc(O)c2)C1 | inactive | inactive | inactive | inactive | inactive | inactive |  |  |  | inactive
